Test systems include NCI-H23 lung; NCI-H226 lung; NCI-H322M lung; HOP-62 NSCLC; NCI-H460 lung; HOP-92 NSCLC; NCI-H522 lung; A549/ATCC NSCLC; 786-0 renal; COLO 205 colon; DU-145 prostate; K-562 leukemia; MALME-3M melanoma; MDA-MB-231 breast; SF-268 CNS; SF-295 CNS; SF-539 CNS; UACC-257 melanoma; M14 melanoma.
Common to all, as to experiment: NCI-60 one-dose screen, 48 h (100 = growth as untreated, 0 = no growth, -100 = all killed)
Common to all, as to conditions: 10 µM unless noted

Structures are written as SMILES. Compounds without any hit were thinned out: in the full panel of roughly 83,000, 20% have a hit.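 48-hour exposure, single concentration, 96-well plates; percent growth endpoint where 0 means no net growth. Active: below 10.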 A number with no mark means an inactive call. Active and inactive are the calls of the source.

These results are taken from PubChem BioAssay (NCI).

With `CC[C@@]12C=CCN3CC[C@]4(c5cc(NC(=O)COc6cc(OCC(=O)Nc7cc8c(cc7OC)N(C)[C@H]7[C@@](O)(C(=O)OC)[C@H](OC(C)=O)[C@]9(CC)C=CCN%10CC[C@]87[C@@H]%109)cc7oc(-c8ccccc8)cc(=O)c67)c(OC)cc5N(C)[C@@H]4[C@](O)(C(=O)OC)[C@H]1OC(C)=O)[C@H]32`, the growth with NCI-H23 lung was 0.327% (active); with NCI-H226 lung, 23.7%; with NCI-H322M lung, 45.9%; with HOP-62 NSCLC it was 17.3%; with NCI-H460 lung it was 0.985% (active); in the assay on HOP-92 NSCLC it was 33.9%. Further, the growth was -27.7% (active) with NCI-H522 lung; 51.7% with A549/ATCC NSCLC; 41.4% in the assay with 786-0 renal; 40.2% in the assay with COLO 205 colon; 30.3% in the assay with DU-145 prostate; 45.6% with K-562 leukemia. Besides, the growth in the assay on MALME-3M melanoma is 111%; in the assay on MDA-MB-231 breast it was 4.69% (active); in the assay with SF-268 CNS, -1.19% (active); in the assay on SF-295 CNS, 71.3%; in the assay on SF-539 CNS, 89.3%; in the assay on UACC-257 melanoma it was 103%. The growth in the assay with M14 melanoma was 50.4%.
For the molecule `COc1ccc(Cn2nc(-c3cc(OC)c(OC)c(OC)c3)c3c2CCc2cnoc2-3)cc1OC`, the growth in the assay with NCI-H23 lung was 62.4%; in the assay with NCI-H226 lung, 84.5%; in the assay with NCI-H322M lung, 75.9%; with HOP-62 NSCLC it was 57.2%; in the assay with NCI-H460 lung, 55.1%; in the assay with HOP-92 NSCLC, 33.3%. Besides, the growth in the assay on NCI-H522 lung was 15.2%; with A549/ATCC NSCLC it was 52.2%; in the assay on 786-0 renal, 66.5%; in the assay on COLO 205 colon, 74.4%; with DU-145 prostate, 76.1%; with K-562 leukemia, 18.9%. The growth is 78% in the assay with MALME-3M melanoma; 52.7% with MDA-MB-231 breast; 68% in the assay on SF-268 CNS; 47.6% in the assay with SF-295 CNS; 37.7% in the assay with SF-539 CNS; 75.8% in the assay with UACC-257 melanoma. Moreover, the growth with M14 melanoma is 61.7%.
Consider `Fc1ccc2nc3c(cc2c1)CSc1nnc(-c2ccc[nH]c2=S)n1N3`, for which the growth was 92.7% with NCI-H23 lung; 93.3% in the assay on NCI-H226 lung; 106% in the assay on NCI-H322M lung; 93.3% in the assay on HOP-62 NSCLC; 105% with NCI-H460 lung; 78.1% in the assay on HOP-92 NSCLC. The growth was 86.8% in the assay on NCI-H522 lung; 108% in the assay with A549/ATCC NSCLC; 89.7% in the assay with 786-0 renal; 115% in the assay with COLO 205 colon; 114% with DU-145 prostate; 106% with K-562 leukemia. In addition, the growth in the assay on MALME-3M melanoma was 112%; with MDA-MB-231 breast, 94.4%; with SF-268 CNS, 98.7%; in the assay with SF-295 CNS, 105%; in the assay on SF-539 CNS it was 95.7%; in the assay on UACC-257 melanoma it was 105%. Besides, the growth with M14 melanoma was 99%.
Regarding `Cc1ccc(C2CC(c3cccc(Nc4ccncc4)c3)=NN2c2ccccc2)cc1` (stereo not drawn), the growth with NCI-H23 lung was -69.3% (active); in the assay on NCI-H226 lung, 28.9%; in the assay on NCI-H322M lung it was -87.4% (active); in the assay on HOP-62 NSCLC it was -67% (active); with NCI-H460 lung, -77.8% (active); in the assay with HOP-92 NSCLC, -90.7% (active). Further, the growth was -65.1% (active) with NCI-H522 lung; -60.2% (active) in the assay on A549/ATCC NSCLC; 22.1% with 786-0 renal; -69% (active) in the assay on COLO 205 colon; -72.2% (active) with DU-145 prostate; -15.6% (active) in the assay with K-562 leukemia. For the same molecule, the growth with MALME-3M melanoma was -92.8% (active); in the assay with MDA-MB-231 breast it was -87.9% (active); in the assay on SF-268 CNS it was -73.1% (active); in the assay on SF-295 CNS, -91.3% (active); with SF-539 CNS it was -96.9% (active); with UACC-257 melanoma, -55.7% (active). For the same molecule, in the assay with M14 melanoma, the growth was -49.8% (active).
As to `CCCCCCCCCCCCC1CCC/C=C\CCC(=O)O1` (stereo not drawn), the growth was 88.6% in the assay with NCI-H23 lung; 100% in the assay with NCI-H226 lung; 117% in the assay on NCI-H322M lung; 111% with HOP-62 NSCLC; 104% in the assay with NCI-H460 lung; 111% in the assay with HOP-92 NSCLC. Further, the growth in the assay with NCI-H522 lung is 91.8%; in the assay on A549/ATCC NSCLC, 55%; in the assay with 786-0 renal, 95.4%; in the assay on COLO 205 colon, 101%; in the assay with DU-145 prostate, 115%; with K-562 leukemia it was 101%. In addition, the growth in the assay with MALME-3M melanoma was 108%; in the assay on MDA-MB-231 breast, 99.3%; in the assay with SF-268 CNS it was 101%; with SF-295 CNS, 103%; in the assay with SF-539 CNS, 104%; in the assay with UACC-257 melanoma, 119%. For the same molecule, the growth in the assay on M14 melanoma was 95.2%.
For the molecule `Cc1ccccc1C(c1ccccc1)c1ccccc1C`, the growth was 94.4% in the assay with NCI-H23 lung; 22.1% with NCI-H226 lung; 90.9% in the assay with NCI-H322M lung; 69.5% with HOP-62 NSCLC; 101% in the assay on NCI-H460 lung; 79.7% with HOP-92 NSCLC. In addition, the growth in the assay on NCI-H522 lung is 77.1%; with A549/ATCC NSCLC, 73.6%; in the assay on 786-0 renal, 98.8%; with COLO 205 colon, 105%; with DU-145 prostate it was 117%; in the assay with K-562 leukemia, 105%. Besides, the growth is 109% in the assay with MALME-3M melanoma; 104% with MDA-MB-231 breast; 99.7% in the assay with SF-268 CNS; 97.7% with SF-295 CNS; 106% in the assay on SF-539 CNS; 71.3% in the assay with UACC-257 melanoma. In addition, the growth with M14 melanoma was 80.3%.
Take `C[C@@H]1CN(Cc2ccc(/C=C/c3n[nH]c4ccc5nc(-c6cn[nH]c6C(F)(F)F)c6c(c5c34)CCCC6)cc2)C[C@H](C)O1`: the growth in the assay with NCI-H23 lung is 31.9%; with NCI-H226 lung, 45.3%; in the assay with NCI-H322M lung, 45.1%; in the assay on HOP-62 NSCLC, 36.7%; in the assay on NCI-H460 lung it was -4.09% (active); in the assay on HOP-92 NSCLC it was 41.4%. In addition, the growth in the assay on NCI-H522 lung was 21%; with A549/ATCC NSCLC, 25.3%; with 786-0 renal, 26.6%; in the assay with COLO 205 colon, 1.61% (active); with DU-145 prostate it was 27.7%; in the assay with K-562 leukemia, 10.4%. In addition, the growth was 41.2% in the assay on MALME-3M melanoma; 12.9% in the assay with MDA-MB-231 breast; 36.5% in the assay on SF-268 CNS; 38.4% with SF-295 CNS; 7.28% (active) with SF-539 CNS; 75.5% in the assay with UACC-257 melanoma. Also, the growth in the assay on M14 melanoma is 18.9%.
